The test system of experiment [1] is Human papillomavirus type 1a protein E7 (residues 44-93). Briefly: small molecules binding HPV E7 44-93 – biochemical, small-molecule microarray, residues 44-93, 635 nm fluorescence, primary screen (AID 1108).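 Note: E7 fragment applied at 1 µg/mL in TBST for 1 h at 4 C; score combines spot fluorescence with its signal to noise ratio.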 Conditions: fluorescence 635 nm, higher = more signal.
A short description of experiment [2]: hepatitis C replication reporter changes, two-sided – Huh7 cells, luciferase reporter, HCV replication inhibitor project, primary screen (AID 1109).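 Note: huh7 hepatoma cells harbouring a luciferase neomycin HCV replicon reporter; luciferase luminescence as measure of HCV replicon replication; test concentration not given here.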 Conditions: Huh7 HCV replicon luciferase reporter, 48 h; higher = more signal.
Experiment [3] concerns the target Left-right determination factor 2 (Homo sapiens) (UniProt O00292). The experiment can be described thus: small molecules binding LEFTY2 protein – biochemical, small-molecule microarray, 635 nm fluorescence scan, primary screen (AID 1110). Conditions: higher = more signal.
Experiment [4] deals with Calmodulin-1 (Homo sapiens) (UniProt P0DP23). The experiment can be described thus: small molecules binding calmodulin-1 with EGTA – biochemical, small-molecule microarray, Cy5-labelled CALM1, profiling panel (AID 1111).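 Note: labelled calmodulin applied in Tris saline Tween buffer holding calcium plus EGTA and DTT.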 Particulars: Cy5-CALM1 binding fluorescence, higher = more signal.
Experiment [5] has the same target. Briefly: small molecules binding Ca-loaded calmodulin-1 – biochemical, small-molecule microarray, Cy5-labelled CALM1, plus calcium, artefact control for SMM control-protein annotation, profiling panel (AID 1112).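 Note: score merges spot fluorescence with signal to noise from triplicate slides.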 Particulars: Cy5-CALM1 binding fluorescence, higher = more signal.
A short description of experiment [6]: probe aWnt5a binding to arrayed compounds – biochemical, biotinylated probe, 635/667 nm fluorescence, primary screen (AID 1113).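 Note: score merges 667 nm fluorescence intensity with signal-to-noise per printed feature.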 Conditions: small-molecule microarray, higher = more signal.
Experiment [7] in a line: probe aShh binding to arrayed compounds – biochemical, biotinylated probe, 635/667 nm fluorescence, primary screen (AID 1114).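 Note: probe is biotin-labelled aShh protein from a stem cell growth factor screen; measures binding of labelled protein to compounds printed on the slide; score merges feature fluorescence at 667 nm with signal-to-noise.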 Particulars: small-molecule microarray, higher = more signal.
Experiment [8] is described as follows: probe aNog binding to arrayed compounds – biochemical, biotinylated probe, 635/667 nm fluorescence, primary screen (AID 1115).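 Note: probe is biotinylated aNog protein used at 0.15 µg/mL for 1 h at 4 C; z-score combines 667 nm fluorescence of each spot with its signal to noise.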 Conditions: small-molecule microarray, higher = more signal.
Experiment [9] deals with Torsin-1A-interacting protein 1 (Homo sapiens) (UniProt Q5JTV8). The experiment can be described thus: compound microarray binding of lysate hLAP1 – cell lysate, small-molecule microarray, COS7 lysate, 635/667 nm fluorescence, primary screen (AID 1116). Particulars: 635 nm fluorescence, higher = more signal.
The target of experiment [10] is Alpha-bungarotoxin (Bungarus multicinctus) (UniProt P60615). The experiment can be described thus: compounds binding labelled alpha-BTX control protein – biochemical, small-molecule microarray, Alexa647 label, 635/667 nm fluorescence, artefact control for SMM control protein annotation, profiling panel (AID 1117). Conditions: alpha-BTX-A647 binding fluorescence, higher = more signal.

Experiment [11] has as its target Albumin (Bos taurus) (UniProt P02769). The experiment can be described thus: compounds binding labelled BSA control protein – biochemical, small-molecule microarray, Alexa647 label, 635/667 nm fluorescence, artefact control for SMM control protein annotation, profiling panel (AID 1118).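 Note: score merges 667 nm emission intensity and signal-to-noise per printed compound spot.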 Particulars: BSA-A647 binding, fluorescence 635 nm, higher = more signal.
Experiment [12] in a line: probe aXIP binding to arrayed compounds – biochemical, NeuroSMM set, 635/667 nm fluorescence, primary screen (AID 1119).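 Note: probe is the protein aXip251-270 applied at 1 µg/mL to compound-printed slides; binding of probe to printed compounds measured as 667 nm fluorescence plus signal to noise.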 Particulars: small-molecule microarray, higher = more signal, called active from +8 up or from −8 down.
A short description of experiment [13]: probe aNOTCH3 binding on compound microarray – biochemical, small-molecule microarray, 635/667 nm fluorescence, primary screen (AID 1120).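 Note: probe is a biotin-tagged antibody raised against NOTCH3 rather than NOTCH3 protein; score merges spot fluorescence near 667 nm with spot signal to noise.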 Conditions: higher = more signal.
Experiment [14] can be described thus: probe aNOTCH2 binding on compound microarray – biochemical, small-molecule microarray, 635/667 nm fluorescence, primary screen (AID 1121).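 Note: score merges feature fluorescence read at 667 nm with its signal to noise.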 Particulars: higher = more signal.
For experiment [15], the target named is Carbonic anhydrase 2 (Homo sapiens) (UniProt P00918). The experiment can be described thus: compounds binding carbonic anhydrase 2 – biochemical, small-molecule microarray, Alexa647-labelled CAII, profiling panel (AID 1122). Particulars: CAII-A647 binding fluorescence, higher = more signal.
Experiment [16] in a line: COS7 lysate on small-molecule microarray, probe aHis, 635 nm (AID 1123).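 Note: z-score combines 667nm fluorescence intensity with signal-to-noise per printed compound spot.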 Particulars: COS7 cell lysate, fluorescence, higher = more signal.
Experiment [17] is described as follows: probe aLAP1 signal on lysate-treated microarray – cell lysate, small-molecule microarray, COS7 lysate, primary screen (AID 1124).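 Note: lysate comes from COS7 cells expressing LAP1 and is applied at 0.3 µg/mL; score merges spot fluorescence near 667 nm with signal-to-noise over triplicate slides.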 Particulars: probe aLAP1, fluorescence, higher = more signal.
Experiment [18] concerns Sam68 (KHDRBS1). The experiment can be described thus: compounds binding KHDRBS1 protein – biochemical, small-molecule microarray, 635 nm fluorescence, primary screen (AID 1125).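 Note: score merges 667 nm channel intensity with signal to noise over triplicate slides.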 Particulars: higher = more signal.
In experiment [19] the test system is Chordin-like protein 2 (CHRDL2). The experiment can be described thus: compounds binding chordin-like 2 – biochemical, small-molecule microarray, 635 nm fluorescence, primary screen (AID 1126).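 Note: printed compound slides probed with Chrdl2 protein at 4 µg/mL for 1 h at 4 C; score merges 667 nm emission intensity with signal to noise over three replicate slides.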 Conditions: fluorescence 635 nm, higher = more signal.
The target in experiment [20] is Concanavalin-A (Canavalia ensiformis) (UniProt P02866). The experiment can be described thus: compounds binding concanavalin A lectin – biochemical, small-molecule microarray, Alexa647 label, 635 nm, artefact control for SMM control protein annotation, primary screen (AID 1127).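 Note: z combines 667 nm emission intensity with signal-to-noise across three replicate slides.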 Particulars: ConA-A647 binding fluorescence, higher = more signal.

Drawing on PubChem BioAssay, this text covers composite z-score, z-score and composite Z-score for six compounds.

Calls of active or inactive are those of the source.

Sequence of Torsin-1A-interacting protein 1 (Homo sapiens) (Q5JTV8 whole entry, looked up): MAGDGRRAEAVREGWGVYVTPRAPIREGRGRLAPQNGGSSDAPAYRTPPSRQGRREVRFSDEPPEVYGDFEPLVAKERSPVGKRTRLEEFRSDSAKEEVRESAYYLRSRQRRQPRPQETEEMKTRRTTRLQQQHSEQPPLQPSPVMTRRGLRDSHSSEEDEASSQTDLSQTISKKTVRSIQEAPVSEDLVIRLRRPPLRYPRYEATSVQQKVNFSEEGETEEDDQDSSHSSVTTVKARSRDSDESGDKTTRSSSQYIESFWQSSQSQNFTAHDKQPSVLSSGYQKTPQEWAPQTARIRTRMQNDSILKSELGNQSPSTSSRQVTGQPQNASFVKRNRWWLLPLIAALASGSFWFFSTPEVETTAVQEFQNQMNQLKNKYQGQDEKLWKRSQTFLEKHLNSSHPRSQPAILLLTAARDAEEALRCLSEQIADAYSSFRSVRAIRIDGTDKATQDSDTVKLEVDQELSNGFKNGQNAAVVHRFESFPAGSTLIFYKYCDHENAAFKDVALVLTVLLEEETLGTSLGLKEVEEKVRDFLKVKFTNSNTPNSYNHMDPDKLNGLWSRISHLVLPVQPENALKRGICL
Sequence of Concanavalin-A (Canavalia ensiformis) (P02866 whole entry, looked up): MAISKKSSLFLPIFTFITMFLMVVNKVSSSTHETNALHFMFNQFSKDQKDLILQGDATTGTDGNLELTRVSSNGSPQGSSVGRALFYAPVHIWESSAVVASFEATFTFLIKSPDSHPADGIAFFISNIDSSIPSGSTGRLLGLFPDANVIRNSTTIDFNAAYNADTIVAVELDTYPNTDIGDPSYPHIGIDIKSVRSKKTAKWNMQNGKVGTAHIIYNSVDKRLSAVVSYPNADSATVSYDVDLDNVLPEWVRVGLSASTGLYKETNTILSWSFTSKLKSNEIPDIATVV
Sequence of Albumin (Bos taurus) (P02769 whole entry, looked up): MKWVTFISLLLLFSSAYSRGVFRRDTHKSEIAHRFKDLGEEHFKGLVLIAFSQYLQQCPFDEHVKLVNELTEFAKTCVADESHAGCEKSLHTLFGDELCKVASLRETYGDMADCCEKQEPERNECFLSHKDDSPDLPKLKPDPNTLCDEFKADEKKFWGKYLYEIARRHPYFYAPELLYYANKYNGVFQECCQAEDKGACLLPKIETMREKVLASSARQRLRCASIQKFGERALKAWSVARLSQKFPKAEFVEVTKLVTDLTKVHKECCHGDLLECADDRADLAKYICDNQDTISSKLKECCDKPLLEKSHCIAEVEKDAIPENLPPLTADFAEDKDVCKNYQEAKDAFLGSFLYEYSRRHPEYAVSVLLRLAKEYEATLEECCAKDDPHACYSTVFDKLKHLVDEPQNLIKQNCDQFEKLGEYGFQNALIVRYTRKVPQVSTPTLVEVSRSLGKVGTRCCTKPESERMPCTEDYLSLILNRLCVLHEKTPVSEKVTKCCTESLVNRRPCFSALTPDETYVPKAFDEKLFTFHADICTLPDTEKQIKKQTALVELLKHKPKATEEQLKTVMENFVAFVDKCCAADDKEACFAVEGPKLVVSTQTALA
Sequence of Left-right determination factor 2 (Homo sapiens) (O00292 whole entry, looked up): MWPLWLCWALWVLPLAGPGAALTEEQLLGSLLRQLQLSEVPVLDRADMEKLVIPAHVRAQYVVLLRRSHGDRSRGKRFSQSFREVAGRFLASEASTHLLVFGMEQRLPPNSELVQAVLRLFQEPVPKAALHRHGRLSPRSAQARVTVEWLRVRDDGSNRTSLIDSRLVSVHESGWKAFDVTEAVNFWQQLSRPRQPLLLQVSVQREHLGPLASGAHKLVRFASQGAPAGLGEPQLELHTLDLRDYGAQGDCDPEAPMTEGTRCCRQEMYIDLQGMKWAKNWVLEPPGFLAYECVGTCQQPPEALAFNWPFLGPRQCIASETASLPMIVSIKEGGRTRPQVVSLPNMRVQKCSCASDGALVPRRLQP
Sequence of Alpha-bungarotoxin (Bungarus multicinctus) (P60615 whole entry, looked up): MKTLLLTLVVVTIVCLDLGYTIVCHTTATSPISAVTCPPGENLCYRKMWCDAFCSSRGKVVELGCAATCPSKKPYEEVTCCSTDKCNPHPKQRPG

In the case of `CC(=O)OC[C@H]1O[C@H](CC=NO[C@H](C)c2cn([C@@H]3COC[C@H]3O)nn2)C=C[C@@H]1OC(C)=O`, the composite z-score in [1] is -0.535; in experiment [3] it was 0.0524; in experiment [4], -0.616; in experiment [5] it was -0.934; in [6], -0.0685; in experiment [7] it was -0.206. Moreover, the composite z-score was -0.17 in experiment [8]; 0.637 in experiment [9]; 0.799 in [10]; 0.834 in experiment [11]; -0.182 in [13]; -0.153 in experiment [14]. The composite z-score was -0.0556 in experiment [15]; -0.426 in experiment [16]; -0.16 in experiment [17]; -0.378 in experiment [18]; 0.85 in [19]; -0.152 in experiment [20]. Moreover, the z-score in [2] is -0.774. Further, in experiment [12], the composite Z-score was 0.195 (inactive).
Turning to `CC(C)CON=C1C[C@@H](O)[C@@H](O)[C@@H]2[C@@H]3C(=O)N(c4ccc(F)cc4F)C(=O)[C@@H]3CC[C@@H]12`, the composite z-score was 0.463 in [1]; 0.339 in experiment [3]; 0.0012 in [4]; -0.541 in experiment [5]; -0.0368 in experiment [6]; -0.279 in experiment [7]. For the same compound, the composite z-score was -0.0563 in [8]; 0.142 in experiment [9]; 0.421 in [10]; 0.238 in experiment [11]; -0.095 in experiment [13]; -0.0896 in [14]. In addition, the composite z-score in experiment [15] is 0.0617; in experiment [16] it was -0.146; in experiment [17], 0.135; in [18], 0.693; in experiment [19], 0.243; in [20], 0.72. Besides, in [2], the z-score was -0.049. For the same compound, the composite Z-score in experiment [12] is -0.0578 (inactive).
On to `COc1ccc(COC(=O)NN=C2C[C@@H](O)[C@@H](O)[C@@H]3[C@@H]4C(=O)N([C@@H](C)c5ccccc5)C(=O)[C@@H]4CC[C@H]23)cc1`, for which the composite z-score was -1.05 in [1]; -0.291 in experiment [3]; -0.0436 in [4]; 0.073 in experiment [5]; -0.0405 in [6]; 0.0121 in experiment [7]. The composite z-score in experiment [8] was 0.314; in [9], -0.484; in [10], 0.471; in experiment [11] it was 0.434; in [13], 0.24; in experiment [14], 0.867. In addition, the composite z-score in experiment [15] was -0.277; in experiment [16] it was 0.232; in [17], -0.266; in [18], -0.638; in experiment [19] it was -0.217; in experiment [20] it was 0.0744. Moreover, the z-score in [2] was -1.66. Moreover, the composite Z-score in [12] was -0.259 (inactive).
For `CC1(C)O[C@H]2O[C@H]([C@H](O)CON=C3[C@H]4CCn5c(=O)n(-c6ccccc6)c(=O)n5[C@H]4[C@H](O)[C@@H]4O[C@H]34)[C@H](O)[C@H]2O1`, the composite z-score in experiment [1] is -1.32; in experiment [3], 0.257; in experiment [4], 0.759; in [5], 0.118; in experiment [6], -0.0748; in experiment [7], -0.501. Besides, the composite z-score is 0.222 in experiment [8]; -0.144 in experiment [9]; 0.168 in experiment [10]; 0.661 in experiment [11]; -0.342 in experiment [13]; -0.105 in experiment [14]. The composite z-score in experiment [15] was -0.195; in [16], -0.337; in experiment [17] it was -0.0336; in [18], -0.773; in [19], 0.19; in [20], 0.444. The z-score in experiment [2] was -0.0374. Moreover, in experiment [12], the composite Z-score was -0.171 (inactive).
Turning to `CCN1C(=O)[C@H]2[C@H]3[C@H](O)[C@H](O)CC(=NNC(=O)OCc4ccccc4)[C@@H]3CC[C@H]2C1=O`, the composite z-score in experiment [1] was -0.577; in experiment [3], -0.0089; in experiment [4], -0.0328; in experiment [5], -0.285; in experiment [6], -0.0405; in experiment [7], -0.0463. The composite z-score was -0.0879 in experiment [8]; -0.399 in [9]; 0.645 in experiment [10]; 0.489 in [11]; -0.0647 in [13]; -0.14 in [14]. The composite z-score in experiment [15] is -0.289; in experiment [16], 0.917; in experiment [17], -0.314; in [18], -0.327; in experiment [19], -0.0079; in [20] it was 0.145. In experiment [2], this compound displayed a z-score of 0.232. For the same compound, the composite Z-score in [12] is -0.45 (inactive).
For `CCOC(=O)[C@H](CC(C)C)NC(=O)CCC1CC(OC(=O)NCc2ccc3c(c2)OCO3)CC2(CCCC(COC(=O)NCCc3ccccc3OC)O2)O1` (stereo not given in full), the composite z-score in [1] was 1.31; in experiment [3], 0.613; in experiment [4] it was 0.618; in [5], -0.375; in experiment [6] it was -0.298; in experiment [7], -0.0626. In addition, the composite z-score in experiment [8] is -0.41; in [9], 0.389; in experiment [10] it was 0.556; in [11], 0.31; in experiment [13] it was -0.0328; in experiment [14] it was -0.0633. Moreover, the composite z-score worked out at 0.127 in experiment [15]; 0.754 in experiment [16]; 0.0278 in experiment [17]; 1.29 in [18]; 0.663 in experiment [19]; 1.05 in experiment [20]. For the same compound, the z-score in experiment [2] was -0.621. Also, in experiment [12], the composite Z-score is 1.05 (inactive).
